Most compounds without a hit are left out; they make up all but 4% or so of the library.
HIF-2a inh = HIF-2a reporter inhibitors, primary screen, luminescence, 786-0 RCC cells. 786-0 RCC cells HIF-2a reporter, luciferase luminescence, overnight. inhibition, % at 18.8 µM. 360,000 compounds, 0.72% hits. AID 624352, 2012;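 active = inhibition of the luminescence signal of 40% or more relative to plate controls, in a single-dose primary screen at 18.75 µM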
KKLEB cytotox = cytotoxicity in KKLEB CF airway cells, primary screen, cytotoxicity control for CF NF-kB inhibitor project, cell-based, uHTS, fluorescence assay plates. KKLEB CF airway cells viability, ATPlite luminescence, overnight; hits give low values; cells stimulated with P. aeruginosa culture filtrate. activity change (cytotoxicity), % at 5 µM. AID 602141, 2011. 360,000 compounds, 0.36% hits;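 active = corrected activity change at or below -50% at 5 µM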
TWEAK-Fn14 inh = inhibitors of TWEAK-Fn14 signaling, primary screen, luciferase reporter cells, uHTS; TWEAK-stimulated Fn14 reporter cells, luciferase luminescence, 8 h; inhibition, % at 10 µM; 360,000 compounds, 2% hits; AID 1159606, 2016; in the data active = inhibition above about 50%
Peg3 prom inh-1 = Peg3 promoter-driven luciferase inhibitors, primary screen, cell-based, HeLa, luciferase luminescence. HeLa PEG-Prom luciferase reporter, overnight. inhibition, % at 20 µM. 360,000 compounds, 1.7% hits;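 active = inhibition of at least 50% at 20 µM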
CF NFkB inh = inhibitors of PAF-induced NF-kB signaling, primary screen, cell-based, GFP fluorescence, uHTS; KKLEB NF-kB-GFP reporter, GFP fluorescence overnight; 360,000 compounds, 0.86% hits; inhibition, % at 5 µM;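 active = at least 50% inhibition at 5 µM, scaled per plate between neutral and stimulator controls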;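 note: PAF is a Pseudomonas aeruginosa culture filtrate used as stimulus; plate controls were PAF-stimulated DMSO wells for no effect and unstimulated DMSO wells for full effect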
TROY signal inh = inhibitors of TROY-driven NF-kB signaling, primary screen, Q293 LMP1-TROYcd cells, NF-kB luciferase, uHTS. Q293 LMP1-TROYcd NF-kB luciferase reporter, 4 h. 360,000 compounds, 0.98% hits. AID 1347056, 2019. inhibition, % at 10 µM;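 active = compounds whose plate-normalised and pattern-corrected inhibition of the luciferase reporter signal at the single screening dose is 50% or more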
Peg3 prom inh-2 = Peg3 promoter reporter inhibitors, retest, confirmation, cell-based, HeLa, luciferase reporter, single concentration. AID 602417, 2012. 1,300 compounds, 84% hits. shares compounds with Peg3 prom inh-1. inhibition, % at 20 µM. HeLa PEG-Prom luciferase reporter, luminescence, overnight;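 active = at 20 µM dose, 40% or more inhibition averaged across four replicates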
CF NFkB conf = inhibitors of PAF-induced NF-kB signaling, retest, confirmation, cell-based, GFP fluorescence, single concentration; shares compounds with CF NFkB inh; KKLEB CF airway cells, overnight; inhibition, % at 5 µM; 1,300 compounds, 64% hits; AID 602472, 2012; in the data active = inhibition above about 40%;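 note: stimulus PAF is a Pseudomonas aeruginosa filtrate and not platelet activating factor; plate controls were DMSO wells with stimulus for no effect and unstimulated DMSO wells for full effect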
Mdm2-MdmX confirm = retested Mdm2-MdmX interaction blockers, confirmation, cell-based, luminescence, single concentration, set 2; SaOS-2 split-luciferase Mdm2/MdmX complementation; inhibition, % at 8 µM; AID 504601, 2011; 740 compounds, 99% hits; shares compounds with HIF-2a inh;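 active = mean inhibition of the luminescence signal across two replicates at or above 26 percent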
Target sequence (O15151 whole entry, looked up): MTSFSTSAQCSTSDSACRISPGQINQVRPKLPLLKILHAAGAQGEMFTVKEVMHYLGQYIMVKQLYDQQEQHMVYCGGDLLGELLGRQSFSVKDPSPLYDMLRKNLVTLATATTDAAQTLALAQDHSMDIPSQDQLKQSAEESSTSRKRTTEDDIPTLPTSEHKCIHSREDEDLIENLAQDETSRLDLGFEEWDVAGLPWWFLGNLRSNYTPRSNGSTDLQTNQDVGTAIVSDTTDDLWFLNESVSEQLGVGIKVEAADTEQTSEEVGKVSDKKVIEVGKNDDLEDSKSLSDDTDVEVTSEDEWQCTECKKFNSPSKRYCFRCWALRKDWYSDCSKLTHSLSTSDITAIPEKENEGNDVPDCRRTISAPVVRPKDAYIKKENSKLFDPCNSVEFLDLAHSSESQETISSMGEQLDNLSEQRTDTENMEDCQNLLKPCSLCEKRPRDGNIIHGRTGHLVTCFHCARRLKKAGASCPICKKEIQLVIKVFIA
Target sequence (Q00987 whole entry, looked up): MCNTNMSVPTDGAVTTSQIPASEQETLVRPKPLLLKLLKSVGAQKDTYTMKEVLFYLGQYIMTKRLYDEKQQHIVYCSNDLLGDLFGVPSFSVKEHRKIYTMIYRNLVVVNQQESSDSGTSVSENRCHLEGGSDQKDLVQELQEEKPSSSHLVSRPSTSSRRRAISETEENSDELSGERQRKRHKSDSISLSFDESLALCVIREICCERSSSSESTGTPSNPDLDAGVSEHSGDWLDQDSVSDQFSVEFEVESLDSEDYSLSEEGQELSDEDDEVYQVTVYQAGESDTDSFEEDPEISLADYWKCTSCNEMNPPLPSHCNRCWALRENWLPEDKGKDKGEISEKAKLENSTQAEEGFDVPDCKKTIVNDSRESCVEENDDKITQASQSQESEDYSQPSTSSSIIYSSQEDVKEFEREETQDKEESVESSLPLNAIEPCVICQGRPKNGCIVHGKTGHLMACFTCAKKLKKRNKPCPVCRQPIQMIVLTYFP
HIF-2a conf = HIF-2a reporter inhibitor retest, confirmation, luminescence, 786-0 RCC cells; shares compounds with HIF-2a inh; HIF-2a luciferase reporter luminescence, overnight; inhibition, % at 18.8 µM; 1,800 compounds, 56% hits;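 active = mean inhibition across four replicates of at least 40 percent at the single tested concentration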
HIF-1a counter = HIF-1a luciferase reporter signal reduction – MiaPaCa-2 cells, single concentration, counter-screen for HIF-2a inhibitor project, confirmation. inhibition, % at 18.8 µM. 1,800 compounds, 72% hits. MiaPaCa-2 HIF-1a luciferase reporter, desferoxamine, overnight. shares compounds with HIF-2a inh;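 active = mean inhibition of the reporter signal across four replicates at the single tested dose of 50% or more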
* hit, by the source's call; · = not tested or not shown.

SMILES	HIF-2a inh	KKLEB cytotox	TWEAK-Fn14 inh	Peg3 prom inh-1	CF NFkB inh	TROY signal inh	Peg3 prom inh-2	CF NFkB conf	others
CCCCC(=O)NC(c1ccccc1Cl)c1ccc2cccnc2c1O (configuration not stated)	12.6	-10.9	1.9	57.6*	2.2	6.9	64.9*	·
Cc1cc(C)cc(NS(=O)(=O)c2ccc3c(c2)c(=O)n(C)c(=O)n3C)c1	50.1*	5.3	26.1	53.6*	33.2	14.3	69.8*	·	HIF-2a conf=41.1*;HIF-1a counter=100.8*
CC(C)C[C@H]1CN([C@@H](Cc2ccccc2)CN2CCCC2CN2C(=S)NC[C@@H]2Cc2ccccc2)C(=S)N1CC1CCCCC1 (some centres not stated)	-1.6	·	12.0	·	·	11.7	·	·
CC(=O)Nc1ccc(CN(C)c2c(C)nc3ccc(C(=O)Nc4ccc(Cl)c(Cl)c4)cn23)cc1	-95.8	-6.1	-18.8	-20.3	-16.4	-1.5	·	·
CCOC(=O)c1cc(-c2csc(-c3cccc(Cl)c3)n2)on1	9.6	4.8	1.0	-4.0	8.8	-5.9	·	·
O=C(Nc1ccc(Cc2ccncc2)cc1)c1ccc([N+](=O)[O-])o1	53.5*	-4.0	0.9	102.8*	44.7	-19.4	95.1*	·	HIF-2a conf=27.0;HIF-1a counter=101.5*
COc1cc2c(cc1OC)C(c1ccc(-c3cc(Cl)ccc3Cl)o1)=NCC2	21.7	-17.3	35.5	48.5	16.5	7.5	·	·
O=C(N/N=C/c1sc(N2CCOCC2)nc1-c1ccccc1)c1cccc(S(=O)(=O)N2CCCC2)c1	32.3	5.2	51.0*	65.7*	-26.1	9.9	65.7*	·	Mdm2-MdmX confirm=80.0*
Cc1ccc(NC(=O)O/N=C/c2c(C)nn(C(C)(C)C)c2C)cc1Cl	91.2*	-26.0	102.6*	104.3*	14.2	82.3*	98.1*	·	Mdm2-MdmX confirm=101.2*;HIF-2a conf=97.2*;HIF-1a counter=104.5*
O=C(NC1=C(NC2CCS(=O)(=O)C2)C(=O)c2ccccc2C1=O)c1ccccc1 (configuration not stated)	-42.2	-21.8	92.5*	67.7*	79.3*	56.4*	48.7*	·	Mdm2-MdmX confirm=93.5*
COc1nc(N)c(C#N)c(-c2ccc(N(C)CCC#N)cc2)c1C#N	21.2	1.6	4.1	57.6*	58.7*	16.7	65.6*	75.4*
c1ccc(-c2cc(-c3nc4ccccc4[nH]3)c3ccccc3n2)cc1	-59.2	-8.1	54.9*	80.9*	56.3*	22.6	89.1*	-86.6
Cc1ccc(C(=O)Nc2ccc3c(c2)OCCO3)c(C)c1	51.6*	-29.1	84.6*	68.2*	-18.9	58.8*	34.8	·	HIF-2a conf=69.9*;HIF-1a counter=45.0
COc1cc(NC(=O)CN2C(=O)CN(C)C2=O)c(C)cc1[N+](=O)[O-]	6.1	-5.4	-11.8	9.6	-8.2	-2.9	·	·
COc1cc(C(=O)Nc2ccc3c(c2)nc(C)n3C)cc(OC)c1OC	-54.3	-13.6	-0.8	-4.1	-1.2	-0.8	·	·
COc1ccccc1CNS(=O)(=O)CCNC(=O)c1ccccc1	23.4	0.5	-12.1	12.8	21.6	-4.0	·	·
CCN(CC)CCCCN1c2ccccc2Sc2ccccc21	3.2	-11.4	-0.8	14.1	12.7	-31.4	·	·
CC(=O)Nc1cccc(-c2ccnc3c2CC(C)(C(=O)Nc2ccc(Cl)c(C(F)(F)F)c2)O3)c1 (configuration not stated)	-5.1	-6.4	14.7	46.3	-8.7	49.5	·	·
COc1cccc(/C=N/Nc2ncccc2[N+](=O)[O-])c1OC	50.9*	-6.5	100.1*	72.5*	3.0	74.7*	62.4*	·	HIF-2a conf=74.2*;HIF-1a counter=31.1
CC(C)c1nnc(NC(=O)CC(=O)Nc2ccccc2C(=O)O)s1	28.3	8.9	82.7*	56.8*	1.4	27.9	34.5	·
Cc1ccc(C(=O)CC2(O)C(=O)N(CCc3ccccc3)c3ccc(Br)cc32)o1 (configuration not stated)	11.2	5.5	13.1	21.0	3.3	12.4	·	·
O=C(Nc1ccc(Br)cc1)c1cccc(S(=O)(=O)Nc2ccccn2)c1	0.2	4.2	23.4	14.7	2.9	6.4	·	·
COCc1ccc(CN2CCC(n3nccc3NC(=O)c3ccc4c(c3)OCO4)CC2)o1	4.7	1.6	-7.2	-6.6	-10.2	-0.5	·	·
Cc1ccc2nc(NC(=O)CSCC(=O)OCC(=O)c3ccccc3)sc2c1	70.6*	3.5	95.6*	53.4*	-4.6	73.0*	71.1*	·	HIF-2a conf=75.1*;HIF-1a counter=74.4*
O=C(/C=C/c1ccc(F)cc1)NC(=S)NNC(=O)c1cnccn1	-2.2	0.6	0.2	55.2*	22.5	3.0	40.1*	·
O=C(c1cnc(N2CCN(c3ncccn3)CC2)c2ccccc12)N1CCN(c2ncccn2)CC1	7.1	-0.2	39.6	60.2*	-4.1	32.1	34.4	·
CN1CCN(c2ccc(-c3ccc4ccccc4n3)cc2)CC1	87.3*	-58.6*	102.7*	105.0*	10.2	92.1*	95.2*	·	HIF-2a conf=96.7*;HIF-1a counter=87.4*
COC(=O)c1c(NC(=O)c2ccc([N+](=O)[O-])o2)sc2c1CCN(C(C)C)C2	29.2	-28.8	-31.7	94.3*	74.8*	-2.1	68.7*	·	Mdm2-MdmX confirm=84.1*
CC1=CN2C(=N)/C(=C/c3cn(CCCOc4ccccc4C)c4ccccc34)C(=O)N=C2S1	-153.2	-6.9	0.3	-62.0	8.9	-1.2	·	·
Cc1ccc(-c2nc(-c3ccccn3)no2)cc1	86.8*	-73.2*	106.1*	96.5*	-6.5	86.5*	88.9*	·	Mdm2-MdmX confirm=95.5*;HIF-2a conf=94.7*;HIF-1a counter=93.9*
